Sampled rows, rich in hits. Any-hit rate of the full collection: about 28%.
CYP2C19 activ: increases human CYP2C19 enzyme activity; AID 1025; recombinant CYP2C19, luciferin-H EGE luminescence; active compounds read high; 0 = fully inhibited enzyme, 1 = untreated enzyme; 96,000 tested, under 10 active; activation factor at 5 µM; P33261;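 active means activation factor of at least 2 at 5 µM in the primary screen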;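 further: 0 = wells with 2.5 mM tranylcypromine and 1 = vehicle-only wells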
D1 allo mod: allosteric modulators of human D1 dopamine receptor; HEK293 D1, CRE-luciferase, dopamine EC30 potentiation; actives deviate in either direction; AID 641; B-score at 10 µM; P21728; 5.9% of 58,000 active;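 active means luminescence count or its row- and column-corrected plate score outside the 99.7% band of the plate's sample wells, on either side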
CYP2C9 inh: inhibitors of human CYP2C9 | CYP2C9 Supersomes, luciferin-H conversion, luminescence | 20% of 96,000 active | inhibition, % at 5 µM | AID 777 | P11712;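 active means blocking of liver enzyme CYP2C9 beyond about 50% at 5 µM, limit read from the data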
DAT uptake mod: human DAT dopamine uptake with cocaine, either direction; Q01959; LLC-PK1 hDAT cells, [14C]-dopamine uptake with cocaine IC80; actives deviate in either direction; B-score at 10 µM; 1.3% of 110,000 active;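 active means Z score or B-score, a plate-position-corrected score, falls beyond the plate's 99.7% confidence bounds, in either direction; inactive means both scores lie inside the 99.7% bounds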;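 further: scored against the spread of the other compound wells on the same plate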
Target sequence (Q01959 whole entry, looked up): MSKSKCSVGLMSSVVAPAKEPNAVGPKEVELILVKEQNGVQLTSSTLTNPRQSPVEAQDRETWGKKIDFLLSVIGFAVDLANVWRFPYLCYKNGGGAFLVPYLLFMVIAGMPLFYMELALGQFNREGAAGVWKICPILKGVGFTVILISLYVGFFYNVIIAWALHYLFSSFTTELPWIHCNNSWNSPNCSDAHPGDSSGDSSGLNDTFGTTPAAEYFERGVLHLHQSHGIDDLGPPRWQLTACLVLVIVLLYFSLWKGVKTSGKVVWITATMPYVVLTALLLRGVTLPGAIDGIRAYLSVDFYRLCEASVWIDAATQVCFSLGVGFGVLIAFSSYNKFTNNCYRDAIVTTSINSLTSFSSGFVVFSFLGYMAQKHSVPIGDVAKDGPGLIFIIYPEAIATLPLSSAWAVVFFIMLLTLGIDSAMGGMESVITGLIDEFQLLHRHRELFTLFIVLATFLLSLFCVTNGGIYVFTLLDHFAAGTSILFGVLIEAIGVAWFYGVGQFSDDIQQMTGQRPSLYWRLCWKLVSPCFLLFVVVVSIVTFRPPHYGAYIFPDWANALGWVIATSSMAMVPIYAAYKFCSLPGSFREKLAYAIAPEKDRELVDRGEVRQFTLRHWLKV
CYP2C9 act: activators of human CYP2C9; P11712; recombinant CYP2C9, luciferin-H conversion, luminescence; active compounds read high; factor 1 = untreated enzyme, 0 = blocked; activation factor at 5 µM; 1.4% of 96,000 active; AID 1024;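 active means activation factor of 2 or more for CYP2C9 at a 5 µM dose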;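 further: 0 = sulfaphenazole-blocked wells and 1 = vehicle-only wells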
CYP2C19 inh: human CYP2C19 inhibition | P33261 | CYP2C19 Supersomes, luciferin-H EGE luminescence, 30 min | inhibition, % at 5 µM | 21% of 96,000 active | AID 778;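 active means CYP2C19 inhibition above a set limit at 5 µM in the primary screen, cut at about 50% in these data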;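 further: plate controls were negative control wells for no effect and 2.5 mM tranylcypromine positive control for full effect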
* = called active by the depositor; · = no result shown.

SMILES	CYP2C19 activ	D1 allo mod	CYP2C9 inh	DAT uptake mod	CYP2C9 act	CYP2C19 inh
CCOC(=O)C(O)(CC(=O)c1ccc(OC)cc1)C(F)(F)F (stereo unspecified)	·	·	·	-8.8*	·	·
Cc1ccc(S(=O)(=O)c2c(N)n(Cc3ccco3)c3nc4ccccc4nc23)cc1	0.6	·	69*	0.44	0.3	36
COc1cccc(Cn2nnc(C(=O)Nc3cc(Cl)ccc3OC)c2N)c1	1	1.4	-106	-0.72	2.1*	-4
O=C(Nc1cccnc1)c1ccc(COc2ccccc2Cl)o1	0.5	·	21	0.66	0.8	46
Cc1ccc(SCC(=O)NCCN2C(=O)CSC2=O)c(C)c1	·	-0.16	·	0.19	·	·
Cc1csc(SCc2nnc(-c3ccc(Cl)cc3)o2)n1	0.4	·	24	0.24	0.8	62*
CC(=O)C(Sc1nn(C)c(=S)s1)C(=O)Nc1ccccc1 (stereo unspecified)	0.8	-0.45	96*	-1.2	0	20
O=C(Nc1cnn(Cc2ccccc2)c1)NC12CC3CC(CC(C3)C1)C2	1	·	3	0.89	1	0
C=CCOC(=O)/C(=C\c1ccc(OC)cc1)NC(=O)c1ccco1	0.4	·	29	·	0.7	55*
O=C(CSc1ncnc2c1cnn2CCc1ccccc1)Nc1cccc(C(F)(F)F)c1	0.2	·	98*	-0.72	0	78*
Cc1cc(C)cc(NC(=S)N2CCC(c3nc4ccccc4s3)CC2)c1	1	·	-2	-0.3	1	-1
Cc1ccc(NC(=O)CSCc2c(C)noc2C)cc1C	0.1	0.044	48	0.032	0.5	94*
CCN(CC)S(=O)(=O)c1ccc(-c2nnco2)cc1	·	0.2	·	-0.65	·	·
Cc1nc(NC(=O)CSc2nnnn2Cc2ccccc2)sc1C	0.2	0.71	51*	0	0.5	81*
CCS(=O)(=O)N1CCN(c2ccccn2)CC1	0.8	·	20	-1.3	0.8	24
CCO[C@H]1OC(C(N)=O)=C[C@@H](c2ccccc2)[C@@H]1CCCO	·	·	·	-0.29	·	·
COc1cccc(-c2nnc(SCC(=O)Nc3cc(C)ccc3OC)n2N)c1	0.8	-0.13	17	-0.12	0.8	18
Cc1ccc(C(=O)CCNc2ccccc2)o1	0.7	-0.27	-1	-2	1	35
CCc1nc(SCC(=O)NCc2ccco2)c2c(=O)n(C)c(=O)n(C)c2n1	1	-0.1	12	-1.8	0.9	1
COc1ccc(NC(=O)CSC2CC(=O)N(c3ccc4c(c3)OCCO4)C2=O)cc1 (stereo unspecified)	0.5	1.2	27	1	0.7	48
NC(=O)CSc1nc(-c2ccccc2Cl)ns1	0.6	-0.69	26	-0.76	0.7	42
CC1(C)Cc2c(c(N3CCOCC3)nc3sc4c(N5CCOCC5)nnnc4c23)CS1	0.8	·	78*	·	0.2	20
COc1ccc2c(-c3ccccc3)cc(N3CCOCC3)nc2c1	1	0.012	24	0.09	0.8	-1
CCOC(=O)C1=C(C)NC(C)=C(C(=O)OCC)C1C(=O)OCC(=O)N1c2ccccc2CC1C (stereo unspecified)	0.1	·	100*	-0.76	0	93*
Cc1ccc(S(=O)(=O)N/N=C\c2ccc([N+](=O)[O-])o2)cc1	0.9	·	79*	-1.9	0.2	14
SMILES	CYP2C19 activ	D1 allo mod	CYP2C9 inh	DAT uptake mod	CYP2C9 act	CYP2C19 inh
COC(=O)c1ccc(C(=O)Nc2cc(Cl)ccc2Cl)cc1NC(=O)c1ccc(N(C)C)cc1	1.1	·	4	1.4	1	-8
COc1ccc(N2CCN(C(CNC(=O)c3ccc4c(c3)OCO4)c3cccnc3)CC2)cc1 (stereo unspecified)	0.8	-0.71	28	0.91	0.7	17
CCOC(=O)c1cccc(NC(=O)CS(=O)(=O)Cc2nc(-c3cccc(OC)c3)oc2C)c1	0.6	2.1	76*	0.02	0.2	45
CCC(C)(C)n1nnnc1C(c1cc2cc(OC)ccc2[nH]c1=O)N1CCc2ccccc21 (stereo unspecified)	0.4	0.065	100*	0.45	0	63*
Cc1ccc2cccc(Oc3cnccn3)c2n1	1	-0.034	-5	-1.9*	1.1	-2
C=C(C)c1ccc(C(C)(C)NC(=O)NCc2ccco2)cc1	0.1	-1.7	81*	0.25	0.2	90*
O=c1c2ccccc2ncn1CCCSc1ccccc1	0.2	·	39	0.38	0.6	78*
CCn1cc(C(=O)Nc2ccc(-n3cnnn3)c(OC)c2)c(=O)c2ccc(C)nc21	1	0.2	13	0.071	0.9	2
Cc1ccc(-c2nc3ccsc3c(=O)o2)cc1	0.8	·	31	-0.46	0.7	23
COCCOC(=O)c1c(C)nc(SCC(=O)Nc2ccc(C)cc2)c(C#N)c1-c1ccco1	0.4	·	92*	0.11	0.1	64*
COc1ccc(-n2c(SCC(=O)Nc3ccccc3)nnc2-c2ccoc2C)cc1	·	·	·	0.56	·	·
CC(C)C(=O)Nc1nnc(CCN2CCCCC2)s1	0.9	·	-10	0.86	1.1	7
COc1ccc(C(=O)N2CCN(c3ccc(C)cc3)CC2)cc1OC	0.9	0.68	-75	-0.15	1.8	13
CCc1ccc(OCC(O)CN2CCN(c3ccccc3)CC2)cc1 (stereo unspecified)	0.3	·	16	0.74	0.8	67*
Cc1cccc(-n2ncc3c(NCc4ccccn4)ncnc32)c1	0.8	0.24	32	0.89	0.7	22
Cc1ccc(CNC(=O)CSc2nc3ccccc3c(=O)n2CCCO)cc1	0.4	0.064	87*	1.3	0.1	62*
Cc1ccc(C)c(NC(=O)CCC(=O)NNC(=O)c2cccc([N+](=O)[O-])c2)c1	1.2	·	4	-0.8	1	-16
COc1ccc(COn2c(=O)c(C)[n+]([O-])c3ccccc32)cc1OC	0.5	1.3	74*	1.3	0.3	52*
O=C(CCN1CCCCC1)NCC1OCCc2ccccc21 (stereo unspecified)	0.1	-0.92	-9	0.94	1.1	86*
Cc1cccc(Nc2nnc(SCc3cn4ccsc4n3)s2)c1	0.3	-0.076	57*	1	0.4	74*
COc1ccc(NC(=O)CSc2nnc(CNC(=O)COc3ccc(Cl)cc3)o2)c(OC)c1	0.6	0.12	11	-0.45	0.9	37
CCn1cc(S(=O)(=O)CC(=O)Nc2ccc3c(c2)OCO3)c2ccccc21	·	-0.086	·	-0.66	·	·
COCCn1c(=S)[nH]c2cc(C(=O)NCC3CCCO3)ccc2c1=O (stereo unspecified)	0.2	-0.75	52*	-0.049	0.5	76*
C=CCn1c(SCC(=O)Nc2c(C)cccc2C)nnc1-c1cnccn1	0	0.55	46	0.051	0.5	100*

Screening data deposited in PubChem BioAssay by several laboratories.
